Compounds with a hit are over-represented: about 1.1% of the library has one in this group of screens.
LAP4 TOR yeast: yeast TOR pathway LAP4-GFP modulation; S. cerevisiae LAP4-GFP multiplex, flow cytometry GFP, 3 h; median GFP as percent of DMSO wells; GFP response vs DMSO, % at 10 µM; 0.34% of 320,000 active; AID 2023;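 active = GFP response vs DMSO above a set limit, about the screen mean plus 3 SD, cut at about 150% in these data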
VLA-4 inh: inhibition in a human VLA-4 binding assay; P13612; VLA-4 expressing cells, ligand binding flow cytometry; 0.2% of 330,000 active; inhibition, % (about 7 µM as worked out from the volumes in the protocol); in the data active = inhibition above about 50%
MEP2-GFP yeast: modulators of TOR pathway MEP2-GFP in S. cerevisiae. S. cerevisiae MEP2-GFP strain, flow cytometry GFP, 3 h; 100% = DMSO control level. GFP response vs DMSO, % at 10 µM. 0.51% of 330,000 active. AID 2016;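 active = GFP response versus DMSO above a set limit, roughly screen mean plus 3 SD, cut at about 180% in these data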;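 note: median GFP fluorescence of the barcode-gated MEP2-GFP cells per well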
RPL19A TOR yeast: modulators of TOR pathway RPL19A-GFP in S. cerevisiae; S. cerevisiae RPL19A-GFP strain, flow cytometry, 3 h; active compounds read low; percent response vs DMSO, % at 10 µM; 0.3% of 330,000 active;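 active = percent response vs DMSO below 50%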;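 note: median channel GFP fluorescence of the barcoded RPL19A-GFP strain; ratio of sample median GFP to plate DMSO average so 100% = DMSO; lower means less RPL19A-GFP as with rapamycin TOR inhibition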
AGP1 TOR yeast: alters AGP1-GFP fluorescence in TOR pathway yeast screen | S. cerevisiae AGP1-GFP multiplex flow cytometry, 3 h; GFP as percent of DMSO wells | GFP response vs DMSO, % at 10 µM | 0.02% of 320,000 active | AID 2066;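 active = GFP response relative to DMSO above a set limit, near screen average plus 3 SD, cut at about 150% in these data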;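 note: median GFP channel fluorescence of the gated AGP1 strain per well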
CIT2-GFP yeast: yeast TOR pathway CIT2-GFP modulation; S. cerevisiae CIT2-GFP strain, flow cytometry, 3 h; 100 means same as DMSO wells; GFP response vs DMSO, % at 10 µM; 0.065% of 320,000 active;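 active = GFP response relative to DMSO above a set limit, near the screen mean plus 3 SD, cut at about 150% in these data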;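 note: ratio of well median GFP fluorescence to mean of DMSO wells on the plate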
VLA-4 allo CP: confirmation of allosteric modulators of human VLA-4 integrin; shares compounds with VLA-4 inh; U937 cells, HUTS-21 LIBS mAb binding, flow cytometry; LDV ligand present at threefold Kd; inhibition, % at 6.7 µM; 2% of 1,300 active; AID 2813; in the data active = inhibition above about 40%;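 note: 0% = ligand without compound and 100% = no ligand background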
* hit, by the source's call; . = no result given.

SMILES	LAP4 TOR yeast	VLA-4 inh	MEP2-GFP yeast	RPL19A TOR yeast	AGP1 TOR yeast	CIT2-GFP yeast	VLA-4 allo CP
COC(=O)C1=CN(c2cc(C)cc(C)c2)C=C(C(=O)OC)C1c1ccc(OC)c(O)c1	104.2	-7.3	108.8	99.9	98.6	94.5	.
CCC1(c2ccc(OC)cc2)NC(=O)N(CC(=O)c2ccc3c(c2)OCCO3)C1=O (configuration not stated)	94.8	1.2	103.4	99.7	106.2	99.9	.
COc1cc(N)c(Cl)cc1C(=O)OCC(=O)NCC1CCCCC1	92.5	10.9	100.3	96.5	95.2	103.2	4.7
O=C(COC(=O)c1ccccc1C(=O)c1ccc(Cl)c([N+](=O)[O-])c1)NC1CCCCCC1	95.3	62.0*	102.8	97.8	97.5	99.9	32.3
CN1CCN(c2ccccc2NC(=O)c2cc3ccccc3o2)CC1	114.9	-2.0	111.9	102.3	105.5	100.5	.
Cc1ccc(N(C(=O)c2ccc(S(=O)(=O)N3CCOCC3)cc2)C2C=CS(=O)(=O)C2)cc1 (configuration not stated)	102.4	11.6	101.9	99.2	97.9	93.8	.
COc1ccc(-c2cn3c(C)c(C(=O)Nc4ccncc4)sc3n2)cc1	96.5	-5.8	102.0	99.2	99.5	102.6	.
CCCCN1C(=O)C(=O)c2cc(Cl)ccc21	101.1	55.0*	100.4	100.1	101.4	102.2	51.0*
COc1cccc(N2CCN(S(=O)(=O)c3ccc(-c4coc(C)n4)cc3)CC2)c1	114.9	7.7	114.4	109.5	122.1	112.0	.
CCCc1c(O)nc(SCCN(CC)CC)[nH]c1=O	106.3	12.8	98.7	96.6	87.3	97.4	.
COc1cccc(CN(C(=O)Cc2c[nH]c3ccccc23)C(C(=O)NC2CCCCC2)c2ccc(C)o2)c1 (configuration not stated)	86.3	48.4	98.5	96.6	93.3	95.5	-123.8
Cc1ccc(NC(=O)CN(C)S(=O)(=O)c2ccc(Cl)s2)c(O)c1	101.5	1.7	97.6	98.8	100.5	96.4	.
COc1ccc(N(CC(=O)N2CCc3ccccc32)S(=O)(=O)c2c(C)nn(C)c2C)cc1	99.6	15.8	93.7	101.2	99.9	100.6	-0.8
O=C(Nc1ccccc1Cl)OCc1cncs1	104.0	-14.8	93.6	97.9	97.2	92.3	0.0
COc1cc2c(cc1OC)C(c1cccs1)N(C(=O)c1cccc(S(=O)(=O)N(C)C)c1)CC2 (configuration not stated)	104.3	-6.4	101.8	97.0	105.4	101.6	.
CCCCC[C@@H]1C=C(C(=O)O)[C@H](c2ccc(F)cc2)N1S(=O)(=O)c1ccc(C)cc1	91.5	-22.4	90.9	94.1	91.5	92.9	0.0
COc1ccc(S(=O)(=O)Cc2ccc(C(=O)NC(C)C)o2)cc1	105.9	16.0	101.5	99.7	106.6	96.7	.
COC(=O)c1ccc(NC(=O)c2sc3nc(-c4ccccc4)cn3c2C)cc1	98.2	51.9*	98.2	98.0	100.4	100.1	-14.2
CCn1nnnc1SCC(=O)Nc1sc(C)c(C)c1C#N	103.4	94.2*	108.1	97.7	101.4	98.9	-0.8
O=C(NCCCn1ccnc1)C(=O)NCC(c1cccnc1)N1CCN(c2ccccc2)CC1 (configuration not stated)	94.0	57.2*	96.1	106.2	102.8	97.5	-6.8
O=C(CC(C(=O)O)c1cccc(Br)c1)c1ccc(Cl)cc1 (configuration not stated)	91.3	2.2	106.5	105.6	93.9	98.4	.
CCOC(=O)Cn1nnnc1CN(Cc1ccccc1)Cc1cc2cc(CC)ccc2[nH]c1=O	97.8	70.8*	95.2	102.4	102.3	105.8	-11.5
CCOC(=O)N1CCN(C(=O)CNC(=O)c2nn(-c3ccc(OC)c(Cl)c3)c(=O)c3ccccc23)CC1	109.0	-5.2	100.0	100.2	104.3	101.0	.
COc1ccc(Cl)cc1NC(=O)CN(C(=O)c1ccco1)C1CCCCC1	104.9	10.4	101.1	101.5	97.5	89.7	.
Cc1ccccc1C(=O)NC1CCN(CC(=O)NCc2ccccc2)CC1	89.6	-0.6	96.9	96.5	96.8	101.4	.
SMILES	LAP4 TOR yeast	VLA-4 inh	MEP2-GFP yeast	RPL19A TOR yeast	AGP1 TOR yeast	CIT2-GFP yeast	VLA-4 allo CP
Cc1ccc2cccc(OCC(=O)Nc3cccc(S(=O)(=O)N4CCCC4)c3)c2n1	111.2	0.3	111.4	114.2	113.9	113.0	.
COCCCC1CCN(Cc2nc(-c3ccccc3)no2)CC1	99.0	42.3	107.0	100.7	101.5	103.5	7.0
O=c1c(O)c(-c2ccccc2)oc2cc(O)cc(O)c12	127.0	25.3	94.8	96.0	102.3	72.2	.
CSC(=NNC(=O)c1ccccc1O)SC	110.2	88.2*	109.7	106.7	105.9	104.9	5.3
CCOC(=O)Cc1nnc(Nc2cccc(O)c2)c2ccccc12	96.3	89.5*	99.5	97.9	96.9	101.5	-14.7
O=C(CN1CSCC1=O)N1CCN(S(=O)(=O)c2ccc(Cl)cc2)CC1	111.3	4.9	103.8	99.5	102.0	95.4	.
Cc1ccc(S(=O)(=O)C2(C(=O)Nc3ccc4c(c3)OCO4)CC2)cc1	113.6	51.5*	89.8	95.3	95.8	89.2	0.7
CC(C)[C@H](NC(=O)N1c2ccccc2NC(=O)[C@@H]1C(C)C)C(=O)N[C@@H](Cc1ccccc1)C(=O)O	93.9	64.3*	90.6	91.2	92.5	91.6	9.7
CS(=O)(=O)N1CCc2cc(C(=O)Nc3ccc(O)cc3)ccc21	96.2	1.2	103.1	103.4	104.5	107.7	.
O=C(NC1=NCCS1)c1cccc(F)c1	101.7	-0.9	101.2	99.6	96.3	99.5	.
CC(=O)N1CCN(S(=O)(=O)c2cccc(C(=O)NNC(=O)COc3ccc(Cl)cc3C)c2)CC1	108.2	7.0	97.5	96.4	101.2	103.8	.
CC1=C(C(=O)Nc2ccc(F)cc2)C(c2cccc(C)c2)n2nc(CCCO)nc2N1 (configuration not stated)	99.4	51.3*	103.9	102.8	102.1	98.8	-3.9
CCN(CC(=O)NCc1ccco1)S(=O)(=O)c1ccc(OC)cc1	102.5	-6.8	93.0	95.8	99.0	86.3	.
Cc1nnc(SCC(=O)N(C)CC(=O)Nc2ccccc2Cl)s1	95.3	14.5	95.7	90.4	96.8	92.4	.
Cc1cc(=O)oc2c3c(cc(OCC(=O)NC(Cc4ccc(Cl)cc4)C(=O)O)c12)OC(C)(C)CC3 (configuration not stated)	105.1	21.9	104.6	98.7	104.6	101.0	13.0
